A selection: hits, their analogues and other compounds. The true share with any hit is near 3.2%.
bovine MsrA act – activates bovine MsrA enzyme; activation, % at 10.6 µM; purified bovine MsrA, absorbance read-out; AID 602163; 360,000 tested, 0.3% active; in the data active = activation above about 7.5%;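 note: 0% = vehicle and 100% = reference activator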
PG9 binder – small molecules binding HIV-1 gp120 antibody PG9. TR-FRET gp120-PG9 antibody binding. AID 624416. 360,000 tested, 0.43% active. inhibition, % at 6.7 µM; in the data active = inhibition above about 8.5%
rCAG binder – binds r(CAG) RNA repeats | 370,000 tested, 1.3% active | inhibition, % at 3 µM | r(CAG) RNA repeat, TO-PRO-1 dye displacement fluorescence;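 active = inhibition above the plate cutoff, the mean of all test compounds on that plate plus 3 SD, cut at about 35% in these data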;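 note: 0% = DMSO alone and 100% = 100 µM mitoxantrone as full dye displacement; higher means more dye released from RNA so lower well fluorescence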
sPLA2-III inh – Blocks human group III sPLA2 activity. Q9NZ20. QFRET BODIPY PC-A2 liposome hydrolysis, fluorescence. inhibition, % at 12.2 µM. 370,000 tested, 0.56% active. AID 743126;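 active = inhibition above mean plus 3 SD of compounds lying within the high and low control bounds, cut at about 19% in these data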;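 note: 0% = median of test compound wells and 100% = no enzyme DMSO wells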
Target sequence (Q9NZ20 whole entry, looked up): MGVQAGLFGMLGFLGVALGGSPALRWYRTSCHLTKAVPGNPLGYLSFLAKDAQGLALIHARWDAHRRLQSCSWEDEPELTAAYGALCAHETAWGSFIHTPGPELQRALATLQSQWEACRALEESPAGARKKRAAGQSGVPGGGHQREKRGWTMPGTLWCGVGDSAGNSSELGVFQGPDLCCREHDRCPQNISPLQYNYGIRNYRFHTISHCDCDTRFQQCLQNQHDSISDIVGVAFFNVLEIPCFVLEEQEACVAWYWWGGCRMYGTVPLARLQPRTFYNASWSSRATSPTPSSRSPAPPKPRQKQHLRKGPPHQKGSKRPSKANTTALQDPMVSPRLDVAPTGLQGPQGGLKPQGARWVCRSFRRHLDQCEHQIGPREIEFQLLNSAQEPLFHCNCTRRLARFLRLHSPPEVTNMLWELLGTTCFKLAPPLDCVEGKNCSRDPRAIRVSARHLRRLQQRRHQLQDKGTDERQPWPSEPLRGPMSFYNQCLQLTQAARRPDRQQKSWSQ
MsrA inh – bovine MsrA inhibition. purified bovine MsrA, absorbance read-out. AID 651718. 360,000 tested, 0.75% active. inhibition, % at 15.5 µM;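 note: 0% = vehicle wells with enzyme and 100% = reference inhibitor wells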
MsrA inh confirm – bovine MsrA inhibition, confirmed; shares compounds with MsrA inh; purified bovine MsrA, absorbance read-out; inhibition, % at 15.5 µM; AID 651822; 2,300 tested, 41% active;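 note: coupled to thioredoxin reductase with NADPH and selenocystamine and DMSO as substrate; 0% = vehicle only and 100% = full effect of reference inhibitor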
Numbers without * were called inactive; nt = no result given. Cut-off read from the data, not from the text of the source, unless noted: active = inhibition above about 4.5%; inactive = the rest.

SMILES	bovine MsrA act	PG9 binder	rCAG binder	sPLA2-III inh	MsrA inh	MsrA inh confirm
O=C(/C=C/c1ccc(Cl)c(Cl)c1)NCc1ccco1	-8.6	-0.7	0.6	10.1	0.8	nt
O=C(OCc1cn(Cc2ccc(F)cc2F)nn1)N1CCCC1	nt	nt	2.5	15.2	nt	nt
CCOC(=O)[C@]12CCCC=C1N(Cc1ccco1)C(=O)[C@H](CC(=O)NCCC(C)C)C2	-0.4	-0.7	-2.4	-16.8	-0.9	nt
CO/N=C/C(C#N)=C/c1ccc(OC)c(OC)c1	-3.6	-2.7	-3.7	2.4	5.1*	3.0
CN(C)/C=C1\N=C(c2ccc3c(c2)OCO3)OC1=O	-5.9	-2.6	1.3	-2.4	6.1*	5.7*
Cc1ccc(S(=O)(=O)Nc2nc3ccccc3nc2NCc2ccco2)cc1	-3.0	-0.4	-8.1	-21.3	2.0	nt
Nc1nnc(CC(=O)N/N=C/c2ccc(-c3cccc(C(=O)O)c3)o2)s1	-6.9	-3.0	10.3	-3.6	5.2*	4.9*
COc1cc2c(cc1OC)-c1cc(Nc3ccccc3C)nc(=O)n1CC2	-2.1	1.0	5.2	5.1	3.1	nt
Cc1cccc(NC(=O)/C(C#N)=C\c2cc(C)n(-c3ccc(C(=O)O)cc3)c2C)c1	-4.1	-2.7	25.6	-15.4	4.7*	4.2
O=C(N/N=C/c1ccc[nH]1)c1cccc(Br)c1	-1.1	-3.6	0.8	-4.3	4.7*	4.5
CC1CCN(CCCNS(=O)(=O)c2cc3c(cc2Br)CCN3C(=O)C2CC2)CC1	nt	nt	6.7	2.6	nt	nt
OC(c1ccc(F)cc1)c1nc(-c2cnc3ccccc3c2)cs1 (centres undefined)	-1.7	-0.4	0.8	-8.3	1.0	nt
C[C@H](O)[C@@H]1C(=O)N2CCc3c([nH]c4cccc(-c5ccccc5)c34)[C@@H]2C[C@@H]1N(C)C(=O)c1ccco1	nt	-2.3	11.2	-3.0	-0.7	nt
COc1ccc(C(=O)N/C(=C\c2cccc3ccccc23)C(=O)NCCc2c[nH]c3ccccc23)cc1OC	-1.3	0.9	19.6	-53.4	5.0*	1.1
Cc1cc(/C=C(/C#N)C(=O)O)c(C)n1-c1cccc2ccccc12	-2.7	2.5	30.4	-8.6	5.7*	4.9*
O=C(NNC(=S)NC(=O)c1ccco1)c1ccc(NC(=O)c2ccccc2)cc1	-0.2	-1.4	25.8	16.4	5.2*	2.6
CN(C)c1ccc(-c2nc3ncc(Cl)cc3[nH]2)cc1	nt	nt	4.7	10.0	nt	nt
COC(=O)C[C@H]1CC[C@@H]2[C@H](COc3ccc(NC(=O)NCc4ccccc4)cc3C(=O)N2C)O1	nt	nt	1.0	-12.3	nt	nt
COc1ccc(N=Cc2ccc(N(CCC#N)CCC#N)cc2)cc1	-6.1	-0.9	-2.1	4.3	4.9*	4.9*
O=C(NN=Cc1ccccc1C(F)(F)F)c1cc(-c2ccc(Cl)cc2)n[nH]1	nt	nt	8.1	-15.4	nt	nt
Cc1c(C(=O)O)cccc1-c1ccc(C=O)o1	-6.2	0.7	4.0	6.0	5.0*	2.6
O=C(NC(=S)NCCCN1CCOCC1)c1cccc2ccccc12	-9.4	-2.7	-3.7	9.9	9.4*	3.4
COc1ccc(N2C(=O)/C(=C/N(C)C)NC2=S)cc1	-3.8	-2.2	1.4	0.8	7.3*	5.8*
NS(=O)(=O)c1cccc(NC(=O)/C=C/c2cccs2)c1	-4.3	-0.4	2.4	-5.0	5.1*	4.4
O=C(Nc1nccs1)c1cc(-c2ccccc2)nc2ccccc12	-4.9	0.6	3.9	-0.5	2.2	nt
SMILES	bovine MsrA act	PG9 binder	rCAG binder	sPLA2-III inh	MsrA inh	MsrA inh confirm
COc1ccc2c(c1)OC[C@H]1[C@H]2N2C(=O)c3cc(C)ccc3NC(=O)[C@@]2(C)[C@H]1c1ccccc1	-0.1	nt	nt	nt	nt	nt
CC(C)NC(=S)N/N=C/c1ccc(N2CCOCC2)cc1	-3.5	-4.2	-4.7	10.3	7.0*	5.4*
CC(C)[C@H](N)C(=O)N[C@H](C(=O)N1CCC2CCN(S(=O)(=O)c3ccccc3)CC21)C(C)C (some centres undefined)	nt	nt	1.6	2.8	nt	nt
O=C(O)c1cccc2c1C(=O)c1ccccc1C2=O	-2.6	-1.1	-0.4	3.3	1.1	nt
Cn1cc(/C=C(\NC(=O)c2ccccc2Cl)C(=O)N2CCOCC2)c2ccccc21	-8.4	-1.9	-5.4	-1.0	6.3*	4.1
CCN(CC)c1ccc(C=Nc2cccc(S(=O)(=O)N3CCOCC3)c2)c(O)c1	-4.6	-0.7	0.2	3.9	5.8*	5.2*
CC(=O)COc1ccc2oc(=O)cc(-c3cc4ccccc4o3)c2c1	-2.6	0.0	21.7	-23.5	12.7*	12.3*

Source: PubChem BioAssay (The Scripps Research Institute Molecular Screening Center)
